Data on 22 compounds can be found in the supplement of paper PMC7366291.

SMILES strings stand for the structures. Where a name gives a salt, the structure may show the parent alone. ± gives the standard deviation or the standard deviation of the averaged measurements.

Common to all, as to conditions: 25 µM; exposure: 24-48 hpf
Test [1] deals with Danio rerio Tg(wt1b:EGFP) embryo, pronephros. Nature of the test: glomerular separation, fold change vs DMSO control; higher = glomeruli further apart (abnormal). The method, boiled down: (§1)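 Dechorionated Tg(wt1b:EGFP) zebrafish embryos were exposed to 25 μM compound in 0.5% DMSO, HEPES-buffered E3 with 0.003% PTU, from 24 to 48 hpf at 28.5°C. Pronephroi were imaged dorsally in agarose-filled 96-well plates (470 nm, 10 z-slices). On maximum projections, 16 reference points were set manually in Fiji and a macro computed distances and angles. Values more than 2 SD from the feature mean were excluded. Each feature is a fold change relative to the mean of same-day DMSO controls.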

Test [2] shares this test system. Put plainly: glomerular width (mean of left and right), fold change vs DMSO control; higher = wider glomerulus. In outline:
as §1

Test [3] has the same test system. Put plainly: fraction of imaged embryos annotated as normal kidney; higher = less nephrotoxic; extreme values may be limits of the assay. The method, boiled down:
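Dechorionated Tg(wt1b:EGFP) zebrafish embryos were exposed in 12-well plates to 25 μM compound in 0.5% DMSO, 5 mM HEPES-buffered E3 with 0.003% PTU, from 24 to 48 hpf at 28.5°C. Tricaine-anaesthetised larvae were oriented dorsally in agarose-filled 96-well plates, and pronephroi were imaged by widefield fluorescence (470 nm, 10 z-slices). Each embryo was manually annotated from maximum projections. The read-out is the fraction of embryos per treatment assigned to the normal-kidney category.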

For test [4] the test system is unchanged. Nature of the test: pronephric angle neck segment to proximal convoluted tubule (mean of left and right), fold change vs DMSO control; higher = larger pronephric angle. The method, boiled down: as §1

For the compound `COC(=O)Nc1nc2cc(C(=O)c3cccs3)ccc2[nH]1` [Nocodazole], in test [1], the glomerular separation came out at 1.86 ± 0.67. In test [2], this compound gave a glomerular width of 0.523 ± 0.024. For the same compound, the “fraction of imaged embryos annotated as normal kidney” value (shortened to “fraction of imaged embryos annotated”) in test [3] was determined as 0. Further, the “pronephric angle neck segment” value in test [4] amounted to 1.87 ± 0.13.
The corresponding values for `COc1ccc(C(=O)NCc2cccnc2)cc1C(=O)NCc1cccnc1` [Picotamide monohydrate] are 0.955 ± 0.31, 1.028 ± 0.0052, 0.75 and 0.991 ± 0.0099.
The corresponding values for `NC(=O)OCC(COC(N)=O)c1ccccc1` [Felbamate] are 0.918 ± 0.32, 1.05 ± 0.031, 0.833 and 1.01 ± 0.013.
The corresponding values for `CCCCN(CCCC)CCC(O)c1cc2c(Cl)cc(Cl)cc2c2cc(C(F)(F)F)ccc12` (stereo not drawn) [Halofantrine hydrochloride] are 4.43 ± 1.8, 0.655 ± 0.038, 0 and 1.32 ± 0.061.
In test [1], `CC(C)CC(=O)N[C@H](C(=O)N[C@H](C(=O)N[C@@H](CC(C)C)[C@@H](O)CC(=O)N[C@@H](C)C(=O)N[C@@H](CC(C)C)[C@@H](O)CC(=O)O)C(C)C)C(C)C` [Pepstatin A] registered a glomerular separation of 0.947 ± 0.11. The same compound displayed a glomerular width in test [2] of 1.03 ± 0.012. The “fraction of imaged embryos annotated” value in test [3] was determined as 0.818. In addition, the “pronephric angle neck segment” value in test [4] turned out to be 1.01 ± 0.041.
The corresponding values for `COc1c(O[C@@H]2O[C@H](CO)[C@@H](O)[C@H](O)[C@H]2O)cc2c(c1OC)-c1ccc(SC)c(=O)cc1[C@@H](NC(C)=O)CC2` [Thiocolchicoside] are 1.03 ± 0.41, 0.909 ± 0.018, 0.833 and 0.932 ± 0.027.
`COc1cc(NC(C)CCCN)c2ncccc2c1` (stereo not drawn) [Primaquine diphosphate]: the glomerular separation in test [1] is 1.04 ± 0.21. Also, the glomerular width in test [2] amounted to 1.04 ± 0.079. The “fraction of imaged embryos annotated” value in test [3] amounted to 1. Also, the “pronephric angle neck segment” value in test [4] came to 1.01 ± 0.074.
The corresponding values for `COc1cc(Cc2cnc(N)nc2N)cc(OC)c1OC` [Trimethoprim] are 1.48 ± 0.76, 0.986 ± 0.013, 0.727 and 1.05 ± 0.063.
The corresponding values for `CO[C@@]1(NC(=O)Cc2cccs2)C(=O)N2C(C(=O)O)=C(COC(N)=O)CS[C@@H]21` [Cefoxitin sodium salt] are 0.796 ± 0.27, 0.975 ± 0.012, 0.833 and 0.968 ± 0.04.
The corresponding values for `CC1(C)O[C@@H]2C[C@H]3[C@@H]4C[C@H](F)C5=CC(=O)CC[C@]5(C)[C@H]4[C@@H](O)C[C@]3(C)[C@]2(C(=O)CO)O1` [Flurandrenolide] are 1.09 ± 0.49, 1.08 ± 0.04, 0.333 and 0.979 ± 0.1.
As to `Nc1ncnc2c1ncn2C1OC(COP(=O)(O)O)C(O)C1O` (stereo not drawn) [Adenosine 5'-monophosphate monohydrate], the glomerular separation in test [1] stood at 0.936 ± 0.26. Also, in test [2], the glomerular width stood at 1.029 ± 0.0059. Moreover, the “fraction of imaged embryos annotated” value in test [3] was 0.917. For the same compound, the “pronephric angle neck segment” value in test [4] came out at 0.9657 ± 0.0086.
As for `CCn1cc(C(=O)O)c(=O)c2cc(F)c(N3CCNC(C)C3)c(F)c21` (stereo not drawn) [Lomefloxacin hydrochloride], in test [1], the glomerular separation is 1.54 ± 1.1. In test [2], this compound yielded a glomerular width of 0.974 ± 0.12. In addition, in test [3], the “fraction of imaged embryos annotated” value is 0.5. The “pronephric angle neck segment” value in test [4] came out at 1.12 ± 0.037.
For the compound `CCN1CCCC1CNC(=O)c1cc(S(=O)(=O)CC)c(N)cc1OC` (stereo not drawn) [Amisulpride], the glomerular separation in test [1] is 0.971 ± 0.31. Besides, the glomerular width in test [2] turned out to be 1.04 ± 0.042. In addition, the “fraction of imaged embryos annotated” value in test [3] was 0.9. Further, in test [4], the “pronephric angle neck segment” value worked out at 0.9586 ± 0.0016.
The corresponding values for `O=C1c2cccc3c2[C@H](CCC3)CN1[C@@H]1CN2CCC1CC2` [Palonosetron hydrochloride] are 1.08 ± 0.37, 0.975 ± 0.023, 0.667 and 1 ± 0.038.
The corresponding values for `CCN(CC)CC(=O)Nc1c(C)cccc1C` [Lidocaine hydrochloride] are 0.686 ± 0.29, 1.04 ± 0.015, 1 and 0.9342 ± 0.0069.
In test [1], `COc1ccc2c(c1)C(=O)N(CCc1ccc(S(=O)(=O)NC(=O)NC3CCCCC3)cc1)C(=O)C2(C)C` [Gliquidone] registered a glomerular separation of 1.07 ± 0.54. Also, the glomerular width in test [2] turned out to be 0.883 ± 0.011. Besides, the “fraction of imaged embryos annotated” value in test [3] was determined as 1. Also, the “pronephric angle neck segment” value in test [4] amounted to 1.12 ± 0.039.
In the case of `CCCc1nn(C)c2c(=O)[nH]c(-c3cc(S(=O)(=O)N4CCN(C)CC4)ccc3OCC)nc12` [Sildenafil], in test [1], the glomerular separation is 1.12 ± 0.37. This compound registered a glomerular width in test [2] of 0.928 ± 0.045. The “fraction of imaged embryos annotated” value in test [3] came out at 1. Moreover, the “pronephric angle neck segment” value in test [4] was 0.9607 ± 0.0012.
In turn, `O=C1NCN(c2ccccc2)C12CCN(CCCC(c1ccc(F)cc1)c1ccc(F)cc1)CC2` [Fluspirilen] came in with a glomerular separation in test [1] of 2.89 ± 1.3. The same compound gave a glomerular width in test [2] of 0.687 ± 0.11. In addition, the “fraction of imaged embryos annotated” value in test [3] is 0.333. Also, the “pronephric angle neck segment” value in test [4] is 1.028 ± 0.0059.
The corresponding values for `CC(=O)OCC(=O)[C@@]1(O)CC[C@H]2[C@@H]3CCC4=CC(=O)CC[C@]4(C)[C@H]3[C@@H](O)C[C@@]21C` [Cortisol acetate] are 1.43 ± 0.59, 1.29 ± 0.049, 0.25 and 1.01 ± 0.031.
The corresponding values for `CC(=O)O[C@H]1C(=O)[C@@]2(C)[C@H]([C@H](OC(=O)c3ccccc3)[C@]3(O)C[C@H](OC(=O)[C@H](O)[C@@H](NC(=O)c4ccccc4)c4ccccc4)C(C)=C1C3(C)C)[C@]1(OC(C)=O)CO[C@@H]1C[C@@H]2O` [Paclitaxel] are 1.59 ± 0.55, 1.06 ± 0.015, 1 and 0.964 ± 0.021.
For the compound `CC[C@@]1(O)C(=O)OCc2c1cc1n(c2=O)Cc2cc3c(CN(C)C)c(O)ccc3nc2-1` [Topotecan], in test [1], the glomerular separation came out at 1.74 ± 0.72. In test [2], the glomerular width amounted to 0.793 ± 0.022. For the same compound, in test [3], the “fraction of imaged embryos annotated” value was 0.727. Besides, in test [4], the “pronephric angle neck segment” value was 1.27 ± 0.062.
`COc1ccc([C@@H]2CC(=O)c3c(O)cc(O[C@@H]4O[C@H](CO[C@@H]5O[C@@H](C)[C@H](O)[C@@H](O)[C@H]5O)[C@@H](O)[C@H](O)[C@H]4O)cc3O2)cc1O` [Hesperidin] had a glomerular separation in test [1] of 0.827 ± 0.15. The glomerular width in test [2] came out at 0.938 ± 0.045. Moreover, in test [3], the “fraction of imaged embryos annotated” value is 0.917. The “pronephric angle neck segment” value in test [4] amounted to 0.981 ± 0.012.
